BAZ2B block = qHTS Assay for Inhibitors of BAZ2B. AID 504333, 2011. Potency, µM (highest dose often 114 µM), inactives show top-dose activity change, negative = inhibition, most hits filed as inhibitors. AlphaScreen BAZ2B-H3K14Ac peptide displacement. Bromodomain adjacent to zinc finger domain protein 2B (Homo sapiens), Q9UIF8. actives 4.4% (n = 360,000); further: on the % scale 0 is the no-effect control and ±100 the full control effect; nearly all actives have a fitted effect of over 60% in size
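Protein-peptide AlphaScreen: BAZ2B 50 nM, b-H3K14Ac 50 nM, 1x PBS pH 7.4 + 0.01% Tween-20. Preincubation 30 min RT; cpd 30 min RT (top 110 uM); beads 20 min RT, light-protected.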
L3MBTL1 inh = qHTS Assay for the Inhibitors of L3MBTL1 | Potency, µM (top dose mostly 57.1 µM), without a hit: at the top dose activity, negative = inhibition, most hits filed as inhibitors | actives 0.66% (n = 230,000) | AlphaScreen L3MBTL1–H3K9me1 peptide binding | Lethal(3)malignant brain tumor-like protein 1 (Homo sapiens), Q9Y468; further: on the % scale 0 is the no-effect control and ±100 the full control effect; nearly all actives have a fitted effect of over 60% in size
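First, the protein-peptide complex forms for 30 min at room temperature (L3MBTL1 50 nM, biotinylated H3K9me1 peptide 75 nM). Next, compounds are pin-transferred and incubated 30 min. Finally, AlphaScreen beads are added and read after 30 min.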
JMJD2A Tudor = qHTS Assay for Inhibitors of JMJD2A-Tudor Domain; AlphaScreen JMJD2A-Tudor / H3K4me3 peptide binding; Potency, µM (titrated, usually from 114 µM), for the others: at the top dose activity change, negative = inhibition, actives largely listed as inhibitors; actives 4.4% (n = 390,000); AID 504339, 2011; further: on the % scale 0 is the no-effect control and ±100 the full control effect; nearly all actives have a fitted effect of over 50% in size
G9a block = qHTS Assay for Inhibitors of Histone Lysine Methyltransferase G9a; Histone-lysine N-methyltransferase EHMT2 (Homo sapiens), Q96KQ7; G9a H3K9 monomethylation, AlphaScreen, 2 h; Potency, µM (top dose mostly 102 µM), inactives show at the top dose activity, negative = inhibition, actives largely listed as inhibitors; actives 8.8% (n = 350,000); AID 504332, 2011; further: on the % scale 0 is the no-effect control and ±100 the full control effect; nearly all actives have a fitted effect of over 75% in size
Target sequence (Q96KQ7 913-1193 limits assumed): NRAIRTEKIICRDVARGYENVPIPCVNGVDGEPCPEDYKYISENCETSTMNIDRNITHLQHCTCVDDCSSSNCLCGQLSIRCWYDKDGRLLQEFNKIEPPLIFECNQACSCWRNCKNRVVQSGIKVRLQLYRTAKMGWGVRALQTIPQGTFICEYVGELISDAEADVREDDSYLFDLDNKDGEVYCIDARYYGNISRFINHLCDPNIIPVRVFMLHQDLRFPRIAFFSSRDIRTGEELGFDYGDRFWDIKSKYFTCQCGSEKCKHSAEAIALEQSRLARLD
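G9a (20 nM) was preincubated 15 min with compound, then reacted 2 h at room temperature with 500 nM biotin-H3K9 peptide and 20 µM SAM. Monomethyl-H3K9 detected by AlphaScreen using anti-H3K9me1 antibody.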
HP1b binding inh = HTS for Inhibitors of HP1-beta Chromodomain Interactions with Methylated Histone Tails; Potency, µM (doses to about 114 µM), inactives show at the highest dose activity change, negative = inhibition, hits mostly inhibitors; AlphaScreen HP1-beta / biotin-H3K9me3 peptide binding; actives 0.56% (n = 390,000); Chromobox protein homolog 1 (Homo sapiens), P83916; further: nearly all actives have a fitted effect of over 70% in size
Target sequence (P83916 whole entry, looked up): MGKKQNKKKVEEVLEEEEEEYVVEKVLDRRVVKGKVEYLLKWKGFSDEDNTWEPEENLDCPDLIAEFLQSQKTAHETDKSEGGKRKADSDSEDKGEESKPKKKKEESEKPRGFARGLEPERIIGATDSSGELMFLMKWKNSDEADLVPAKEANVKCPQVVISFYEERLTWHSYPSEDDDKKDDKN
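HP1-beta protein (50 nM final) preincubated 30 min at room temperature with biotinylated H3(1-18)K9me3 peptide (50 nM) in PBS pH 7.4, 0.01% Tween-20, then compound added for 30 min. AlphaScreen streptavidin donor/nickel chelate acceptor beads (10 ug/mL final), 30 min dark, luminescence read.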
Sfp PPTase inh = qHTS Assay for Inhibitors of Bacillus subtilis Sfp phosphopantetheinyl transferase (PPTase); 4'-phosphopantetheinyl transferase ffp (Bacillus subtilis), Q9F4F7; Biochemical Sfp PPTase activity, qHTS; Potency, µM, for inactives: largest response in the series, negative = inhibition, most hits filed as inhibitors; actives 3.5% (n = 310,000); AID 1490, 2009;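 further: the enzyme is Sfp with the accession as filed and its product quenches rhodamine fluorescence; 0% = enzyme reaction without inhibitor and -100% = no enzyme wells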
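Buffer: 50 mM Hepes-Na pH 7.6, 10 mM MgCl2, 0.01% Nonidet P-40, 0.01% BSA. Enzyme 15 nM, pre-exposed to compound 15 min; substrates then added and fluorescence change tracked over 30 min.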
* marks the source's active call; other numbers are inactive results; ? = inconclusive; / = no result shown; [ ] = remark or other dose. Hits are enriched below; roughly 12% of the tested compounds scored in any of these assays. The call rests on the fitted dose curve; in most records, active means well fitted curve in the direction sought with a large enough effect; inconclusive means small, poorly fitted or top-dose-only effect, or another doubt; inactive means no such curve, though single readings can be large; an effect the other way counts as inactive or inconclusive. Potency means the concentration at half of the fitted maximal effect.

SMILES | BAZ2B block | L3MBTL1 inh | JMJD2A Tudor | G9a block | HP1b binding inh | Sfp PPTase inh
COc1ccc(N2CCN(C3=CC(=O)N(c4cccc(Cl)c4)C3=O)CC2)cc1 | 11.2µM* | 0.3% | ? | ? | ? | 11.5%
CCOc1c(OC(C)=O)ccc(/C=C2\N=C(SCC)SC2=O)c1[N+](=O)[O-] | 44.7µM* | -7.9% | 79.4µM* | / | 14.1µM* | -67.9%
C[C@]12c3[nH]c4ccccc4c3CCN1C(=O)C(CC(=O)NCCc1ccccn1)C[C@@H]2C(=O)N1CCOCC1 (stereo not given in full) | / | 2.9% | -2.1% | / | 15.9% | /
CCCCCNC(=O)c1ccc2c(=O)[nH]c3c(C(=O)NCC4CCCO4)sc(=S)n3c2c1 (stereo not given) | -38.6% | / | -33.1%[57.1 µM] | ? | ? | 50.1µM*
Cc1ccc(S(=O)(=O)N2CCCCC2)cc1NS(=O)(=O)c1ccccc1F | / | -4.1% | -21.4% | / | -10.5% | /
CCCn1nc(NC(=O)c2cccc(Cl)c2)c2cc3cccc(C)c3nc21 | 6.4% | / | -1.0% | 4.6%[59 µM] | 26.0% | /
CNC(=S)N(Cc1cc2cc(C)ccc2n2nnnc12)CC(C)(C)CN(C)C | 8.9% | 2.7% | 2.3% | -2.9% | 27.6% | 8.1%
CCOCCCNCC(=O)NC1(C)C2CCC(C2)C1(C)C (stereo not given) | 56.2µM* | / | 6.31µM* | ? | -56.7% | 19.1%
COc1cc(OC)c2c(c1C(CCN1CCCC(C)C1)c1ccc(N(C)C)cc1)OC(=O)CC2c1ccc(N(C)C)cc1 (stereo not given) | / | / | 8.91µM* | / | ? | -25.4%
CCN(CC)C(=O)[C@H]1C[C@H](CC(=O)NCCCn2ccnc2)C(=O)N2CCc3c([nH]c4cc(-c5ccco5)ccc34)[C@]12C | / | -18.1% | ? | / | -7.6% | /
CC(C)(C)c1nnc(N/N=C/c2ccccc2O)n(N)c1=O | 20µM* | 15.8µM* | 22.4µM* | 78.5%[59 µM] | 20.1% | -3.2%
COc1cccc(-n2cn[nH]c2=S)c1 | 4.2% | / | ? | 12.6µM* | 30.9% | 21.7%
C=CCNC(=S)Nc1sc2c(c1C#N)CCCC2 | -30.1% | 1.3% | -5.8% | 44.7µM* | 0.9% | ?
O=C(COc1ccccc1)Nc1nn[nH]n1 | 79.4µM* | / | 79.4µM* | ? | 33.3% | -1.2%
CC(=O)N1CCCc2cc(S(=O)(=O)N3CCC(C(=O)N(Cc4ccccc4)C(C)C)CC3)ccc21 | 3.4% | / | -11.6% | 3.8%[59 µM] | 12.3%[57 µM] | /
O=C(Nc1nnc(SCc2ccccn2)s1)C1CC(=O)N(c2ccc(F)cc2)C1 (stereo not given) | -24.0% | / | -28.1% | 28.2µM* | 11.3% | 3.9%
CCS(=O)(=O)c1nc(S(=O)(=O)c2ccc(C)cc2)c(N2CC(C)OC(C)C2)s1 (stereo not given) | -1.6% | / | 2.0% | / | 56.4% | 6.8%
COc1cccc(N2CCN(S(=O)(=O)c3ccc4c(c3)NC(=O)C(C)C(=O)N4)CC2)c1 (stereo not given) | 11.1% | / | -15.9% | ? | 13.1% | 8.0%
O=C(CSc1ccc(Br)cc1)NCC1CCCO1 (stereo not given) | -19.9% | 20.7% | 5.4% | 39.8µM* | 24.9% | 10.0%
Cc1ccc(/C=C/S(=O)(=O)NCC(=O)OCC(=O)Nc2c(F)cccc2F)cc1 | 3.0% | 5.0% | -13.1% | 20µM* | 12.8% | /
CCOc1cc(CNc2ccc(O)cc2)cc(Br)c1OCc1ccccc1F | -32.1% | 15.8µM* | 50.1µM* | 11.2µM* | 17.8µM* | 17.8µM*
O=[N+]([O-])c1cccnc1N1CCN(c2ccc(F)cc2)CC1 | 39.8µM* | -4.2% | 25.1µM* | 44.7µM* | 44.7µM* | 7.7%
O=C(Nc1ccc(CN2CCOCC2)cc1)c1ccc(-c2cccc([N+](=O)[O-])c2)o1 | -26.1% | / | -28.9% | -17.5% | -6.1%[57 µM] | 0.3%
O=C(NCc1ccco1)C1CN(S(=O)(=O)c2ccccc2)CCN1S(=O)(=O)c1ccccc1 (stereo not given) | 3.4% | -2.3% | -14.9% | ? | 16.0% | 10.5%
CCc1cccc(NC(=O)CSc2nnc(Cc3ccc(OC)cc3)c(=O)[nH]2)c1 | 9.5% | -5.1% | 2.8% | 50.1µM* | 5.5% | /
SMILES | BAZ2B block | L3MBTL1 inh | JMJD2A Tudor | G9a block | HP1b binding inh | Sfp PPTase inh
O=C(Cc1ccccn1)c1ccc(Cl)cc1 | -6.6% | 8.3% | 11.2% | -6.4%[2.33 µM] | 67.5% | /
COc1ccc(CC(=O)N(C)CC(=O)Nc2ccccc2SC)cc1 | 2.1% | / | 28.2µM* | -3.9%[59 µM] | -5.5% | 12.0%
Cc1ccc(S(=O)(=O)N2CCN(CC(=O)N/N=C\c3ccc(O)c(O)c3)CC2)cc1 | -24.3% | / | -13.3% | 39.8µM* | 29.8% | ?
O=C(Nc1cc(C(F)(F)F)ccc1Cl)C(O)Cc1ccccc1 (stereo not given) | / | / | 6.2% | / | / | /
COC(=O)c1cc(CNC(=O)c2ccccc2OCc2c(C)noc2C)ccc1OC | -15.9% | / | -6.2% | 7.2% | 47.4% | 20.5%
COc1ccc(N2CCN(CCCNC(=O)C(=O)c3c[nH]c4ccccc34)CC2)cc1 | 14.1µM* | / | 28.2µM* | 39.8µM* | 50.1µM* | -0.6%
COc1cccc(CNC(C)C(=O)Nc2ccc3c(c2)OCCO3)c1 (stereo not given) | ? | / | 3.16µM* | 44.7µM* | ? | -24.6%
O=C(COC(=O)CCc1nc2ccccc2c(=O)[nH]1)NC(=O)NC1CCCC1 | -0.5% | -3.9% | -30.9% | 10µM* | 33.4% | 0.9%
Nc1c(Cl)ncnc1N/N=C/c1ccncc1 | -9.2% | -0.4% | 0.7% | 44.7µM* | 31.8% | 79.4µM*
CCCCN(C)C/C(O)=C(\C#N)c1nc(-c2ccccc2)cs1 | ? | / | ? | 39.8µM* | -3.4% | -23.4%
COc1ccc(/C=C/C(=O)c2ccc3ccccc3c2O)cc1CN1CCOCC1 | 14.1µM* | -4.9% | ? | 6.31µM* | ? | ?
Cn1cccc1/C=C(/C#N)C(N)=S | ? | -12.7% | -24.5% | ? | -6.4% | -2.1%
COc1ccc(Cn2c(=O)n(Cc3ccco3)c(=O)c3oc4ccccc4c32)cc1 | -2.0% | / | -24.5% | -1.0%[59 µM] | 2.1% | /
CC(C)=N/N=C(\N)SCc1ccccc1 | 79.4µM* | / | -19.4% | 7.94µM* | 33.0% | -5.3%
CCOC(=O)CN1CC23C=CC(O2)C(C(=O)NCc2ccc(F)cc2)C3C1=O (stereo not given) | -2.0% | 11.7% | 0.0% | 22.4µM* | 57.4% | 17.0%
O=C(COC(=O)c1oc2ccccc2c1COc1ccccc1)NCCN1C(=O)CSC1=O | -0.4% | -5.5% | -10.6% | 10.4%[59 µM] | 21.3% | -8.2%
O=C(O)c1cccnc1Sc1ccccc1Cl | ? | 7.8% | -10.6% | / | 37.7% | -4.3%

Compound activity (PubChem)
